Assay outcomes (PubChem BioAssay)
The list is not random: actives were taken first. Their share in the collection is about 3.1%.
rTrxR1 inhibitor – rat TrxR1 inhibition. O89049. recombinant rTrxR1, NADPH fluorescence consumption, selenite substrate. Potency, µM (top dose mostly 114 µM), most hits filed as inhibitors. 390,000 tested, 1% active. AID 588453; note: nearly all actives have a fitted effect of over 65% in size
Target sequence (O89049 whole entry, looked up): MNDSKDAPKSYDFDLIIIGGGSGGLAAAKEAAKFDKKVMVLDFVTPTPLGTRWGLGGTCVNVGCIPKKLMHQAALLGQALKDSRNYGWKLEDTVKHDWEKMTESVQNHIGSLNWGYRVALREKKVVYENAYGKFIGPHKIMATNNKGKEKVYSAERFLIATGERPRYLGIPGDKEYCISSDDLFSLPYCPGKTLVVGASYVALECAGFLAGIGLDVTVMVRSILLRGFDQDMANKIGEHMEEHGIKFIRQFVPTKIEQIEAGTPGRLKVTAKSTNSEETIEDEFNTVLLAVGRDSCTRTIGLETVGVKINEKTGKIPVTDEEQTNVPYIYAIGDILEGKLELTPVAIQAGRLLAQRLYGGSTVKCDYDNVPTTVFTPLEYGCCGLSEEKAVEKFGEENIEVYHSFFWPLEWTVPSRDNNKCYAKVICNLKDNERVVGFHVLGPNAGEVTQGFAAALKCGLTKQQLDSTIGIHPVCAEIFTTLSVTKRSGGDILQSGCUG
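Rat TrxR1 (90 nM in the dispensed reagent) was pre-reduced with 400 uM NADPH for 5 min at room temperature, then incubated with compound for 15 min. After 400 uM selenite was added, NADPH fluorescence (Ex 340/Em 450 nm) was followed for 8 min.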
IDH1 R132H inh – blocks human mutant IDH1 R132H enzyme; IDH1-R132H enzyme, NADPH consumption, diaphorase/resazurin fluorescence; Potency, µM (titrated, usually from 76.6 µM), hits mostly inhibitors; 390,000 tested, 0.093% active; O75874; AID 602179; note: nearly all actives have a fitted effect of over 65% in size
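IDH1-R132H (0.5 ug/mL) preincubated 30 min with compound, then NADPH (0.016 mM) and alpha-KG (2 mM) added; 80 min at RT, pH 7.5. Remaining NADPH coupled via diaphorase/resazurin to fluorescence (540/590 nm); concentration-response curves normalized to no-enzyme control.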
Mito fusion yeast – mitochondrial division inhibition or fusion activation; 320,000 tested, 0.23% active; Potency, µM (titrated, usually from 46.1 µM), actives largely listed as activators; S. cerevisiae fusion-defective mutant growth rescue, CellTiterGlo 48 h; note: nearly all actives have a fitted effect of over 45% in size
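S. cerevisiae fusion-defective temperature-sensitive mutants (e.g. fzo1-1, mgm1-5) grown 48 h at 37C in YPEG (ethanol/glycerol non-fermentable) medium with 23 nl compound per well; growth rescue read as CellTiterGlo luminescence.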
TrxR1 substrate – is turned over as a substrate by rat TrxR1 | O89049 | purified TrxR1 substrate turnover, NADPH consumption readout | Potency, µM (series often up to 114 µM) | 390,000 tested, 0.01% active | AID 588456; note: nearly all actives have a fitted effect of over 50% in size
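Rat TrxR1, dispensed at 90 nM, was prereduced with 400 uM NADPH (final) for 5 min at ~22 deg C, then incubated with compound 15 min before 400 uM selenite. A first-read NADPH fluorescence drop versus no-compound background flagged substrates.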
Nrf2 inh – blocks Nrf2 signaling | A549 ARE-Fluc reporter, luciferase luminescence, 18-24 h | Potency, µM (titrated, usually from 46 µM), usual class: inhibitors | 360,000 tested, 2.1% active | AID 504444; note: nearly all actives have a fitted effect of over 60% in size
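In this cell-based qHTS, ARE-driven firefly luciferase in A549 cells reports Nrf2 activity; the luminescent signal after BugLite lysis is the measured value, with a prior CellTiter-Fluor read for cell health.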
A549 viability – A549 cytotoxicity, counter-screen for Nrf2 inhibitors; Potency, µM (titrated, usually from 46 µM), usual class: inhibitors; 390,000 tested, 0.16% active; A549 ARE-Fluc cells, CellTiter-Fluor viability, 18-24 h
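Cytotoxicity counterscreen: CellTiter-Fluor fluorescence was measured in A549 ARE_Fluc cells after 18-24 h of compound exposure in a concentration series. The subsequent BugLite luminescent read reports ARE-luciferase activity.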
Of the large screens only hits and unclear results are named; the others gave an inactive call; ! = a repeat was not active. Calls come from the whole dose curve; as a rule, active = well fitted curve in the direction sought with a large enough effect; inconclusive = small, poorly fitted or top-dose-only effect, or another doubt; inactive = no such curve, though single readings can be large; an effect the other way counts as inactive or inconclusive.

C[C@H]1CC[C@@]2(C)[C@@H](CC[C@@H]3[C@@H]2CC[C@]2(C)[C@@H](O)CC[C@@H]32)C1	Mito fusion yeast 13µM
CCOc1ccc(NC(=O)C2C(C(=O)O)C3(Cl)C(Cl)=C(Cl)C2(Cl)C3(Cl)Cl)cc1 (configuration not stated)	Nrf2 inh inconclusive
COc1ccccc1N1C(=O)NC(=O)/C(=C/c2ccc3c4c(cccc24)CC3)C1=O	rTrxR1 inhibitor 8.9µM
O=C1NC(=O)C(=Cc2ccc(N3CCN(C(=O)c4ccccc4)CC3)c([N+](=O)[O-])c2)C(=O)N1	rTrxR1 inhibitor 10µM
O=C(Nc1ccc2nc3n(c(=O)c2c1)CCCCC3)c1cccc(C(F)(F)F)c1	Nrf2 inh 12µM (no result: Mito fusion yeast)
CCOC(=O)[C@]12Cc3cc(OC)ccc3[C@H]1N(Cc1ccccc1)C(=O)c1ccccc12	Nrf2 inh inconclusive (no result: Mito fusion yeast)
CN1C(=O)C(=Cc2ccc(N3CCOCC3)c([N+](=O)[O-])c2)C(=O)N(C)C1=O	none (no result: rTrxR1 inhibitor, IDH1 R132H inh, TrxR1 substrate, Nrf2 inh, A549 viability)
Cc1ccc(NC(=O)COC(=O)/C=C/c2ccco2)cc1S(=O)(=O)N(C)C	rTrxR1 inhibitor 39.8µM
Cc1cc(/C=C2\C(=O)NC(=O)N(Cc3ccccc3)C2=O)c(C)n1C1CC1	none
Cc1ccc2c(c1)cc(C(=O)Nc1ccccc1C)n2C	none (no result: IDH1 R132H inh, Mito fusion yeast)
CC(=O)[C@H]1CC[C@H]2[C@@H]3CCC4=CC(=O)CC[C@]4(C)[C@H]3CC[C@]12C	Mito fusion yeast 18µM!
CCN1/C(=C\C=C\C2=[N+](CC)c3ccccc3C2(C)C)C(C)(C)c2ccccc21	IDH1 R132H inh 35µM, Nrf2 inh 0.65µM, A549 viability 5.2µM
COc1ccc(N2CCN(Cc3nc4ccccc4[nH]3)CC2)cc1	none
O=c1[nH]c(=S)[nH]c(O)c1/C=C1/C=c2ccccc2=N1	rTrxR1 inhibitor 20µM
CCc1ccccc1NC(=O)C(CC)Oc1ccccc1-c1nnc(-c2ccccc2)o1 (configuration not stated)	Nrf2 inh inconclusive (no result: Mito fusion yeast)
Cc1cccc(OC(=O)n2c(=S)oc3cc(Cl)ccc32)c1	Mito fusion yeast inconclusive
Cc1ccnc(-n2c(C)cc(C=C3C(=O)N(C)C(=S)N(C)C3=O)c2C)c1	rTrxR1 inhibitor 17.8µM
C=CCN1C(=O)NC(=O)/C(=C/c2cc3c4c(c2)CCCN4CCC3)C1=O	rTrxR1 inhibitor 45µM
O=C(Oc1ccc([N+](=O)[O-])cc1)N1CCN(/[N+]([O-])=N/Oc2ccc([N+](=O)[O-])cc2[N+](=O)[O-])CC1	rTrxR1 inhibitor inconclusive (no result: IDH1 R132H inh, Mito fusion yeast, Nrf2 inh, A549 viability)
C[C@]12CCC3C(CC[C@H]4C[C@H](O)CC[C@]34C)C1CC[C@@H]2C(=O)CO (some centres not stated)	Mito fusion yeast 18µM (no result: IDH1 R132H inh, Nrf2 inh, A549 viability)
O=c1[nH]cc(F)c(=O)[nH]1	Mito fusion yeast 2.9µM!, Nrf2 inh inconclusive
Cc1ccc(NC(=O)C2CCN(C(=O)c3cnn(-c4ccccc4)c3-n3cccc3)CC2)cc1Cl	Nrf2 inh inconclusive (no result: Mito fusion yeast)
NCC(=O)c1ccc2ccccc2c1	none (no result: IDH1 R132H inh, Mito fusion yeast, Nrf2 inh, A549 viability)
O=C(Nc1ccc(Br)cc1)c1cccc(S(=O)(=O)N2CCc3ccccc32)c1	Nrf2 inh 16µM (no result: Mito fusion yeast)
COCCN1C(=O)NC(=O)/C(=C\c2ccc(F)cc2)C1=O	none
CC(=O)[C@H]1CCC2C3CC[C@H]4C[C@H](O)CC[C@]4(C)C3CC[C@@]21C (some centres not stated)	Mito fusion yeast 5.2µM (no result: IDH1 R132H inh, Nrf2 inh, A549 viability)
Cc1cccc(Cn2c(SCc3ccc(C(=O)NC4CCCCC4)cc3)nc3cccnc32)c1	Nrf2 inh inconclusive (no result: Mito fusion yeast)
O=[N+]([O-])c1ccc2nc(N3CCNCC3)ccc2c1	rTrxR1 inhibitor 79.4µM!
CCn1nc(-c2cccs2)nc2c(=O)n(C)c(=O)nc1-2	rTrxR1 inhibitor inconclusive, TrxR1 substrate 45µM, Nrf2 inh 5.2µM, A549 viability 1.5µM
CCCc1cc(N2CCN(c3ccc(OC)cc3)CC2)n2cnnc2n1	Nrf2 inh 12µM (no result: Mito fusion yeast)
COc1ccc(N2C(=O)NC(=O)/C(=C/c3ccc([N+](=O)[O-])s3)C2=O)cc1	rTrxR1 inhibitor 39.8µM, A549 viability inconclusive
O=Nc1c(O)c2ccccc2c2ccccc12	Nrf2 inh 23µM, A549 viability inconclusive (no result: Mito fusion yeast)
Cc1ccc(/C=C2\C(=O)NC(=O)N(CC3CCCO3)C2=O)s1 (configuration not stated)	rTrxR1 inhibitor 40µM
O=C(CN1CCOCC1)c1ccc(Br)cc1	none
CC1=C(C(=O)O)N2C(=O)C(NC(=O)c3nn(C)cc3[N+](=O)[O-])C2SC1 (configuration not stated)	Nrf2 inh inconclusive
COc1cccc(N2C(=O)NC(=O)/C(=C/c3ccc([N+](=O)[O-])s3)C2=O)c1	rTrxR1 inhibitor inconclusive
C/C1=C\[C@@H](C)C/C=C/[C@H]2[C@@H]3O[C@]3(C)[C@@H](C)[C@H]3[C@H](Cc4c[nH]c5ccccc45)NC(=O)[C@]32C(=O)/C=C/C(=O)[C@@H]1O	rTrxR1 inhibitor inconclusive, Nrf2 inh inconclusive, A549 viability inconclusive
O=C1NC(=O)N(CCC2=CCCCC2)C(=O)/C1=C\c1cccs1	rTrxR1 inhibitor 7.08µM
Cc1nn(Cc2ccccc2)c(C)c1C=C1C(=O)NC(=O)NC1=O	rTrxR1 inhibitor 35µM
CC1Cc2ccccc2CN1 (configuration not stated)	none (no result: IDH1 R132H inh, Mito fusion yeast, Nrf2 inh, A549 viability)
O=P1(Nn2cnnc2)C=C(c2ccccc2)OC(c2ccccc2)=C1	A549 viability inconclusive
CCOC(=O)Nc1ccc(NCc2ccc(F)cc2)nc1N	rTrxR1 inhibitor 11µM, Nrf2 inh inconclusive
c1ccc(CCN2CCCCC2)cc1	none (no result: IDH1 R132H inh, Mito fusion yeast, Nrf2 inh, A549 viability)
O=C(C1CCN(S(=O)(=O)c2ccc(Br)s2)CC1)N1CCN(c2cccc(C(F)(F)F)c2)CC1	Nrf2 inh 2.9µM (no result: Mito fusion yeast)
O=C1NC(=S)NC(=O)C1C/C=C/c1ccccc1	rTrxR1 inhibitor 50µM
O=C(CN1CCOCC1)c1cccc2ccccc12	rTrxR1 inhibitor 17.8µM
CC[C@H](C)/C=C(C)/C=C/C1=CC2=C(Cl)C(=O)[C@](C)(OC(C)=O)C(=O)C2=CO1	rTrxR1 inhibitor 50.1µM, A549 viability inconclusive (no result: Mito fusion yeast)
